Source: PubChem
The list is not random: actives were taken first. Their share in the collection is about 2.8%.
POLH inh – blocks human DNA polymerase eta activity | Q9Y253 | Potency, µM (top dose mostly 114 µM), most hits filed as inhibitors | 390,000 compounds, 1.2% hits | recombinant Pol eta, fluorescent DNA replication assay
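Pol eta (10 nM) was preincubated with compounds for 15 min at room temperature, after which fluorescent replication substrate (50 nM final) was added to start the reaction. Fluorescence was read kinetically at 0 and 10 min.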
PI5P4Ka inh – PI5P4K alpha (human) kinase inhibition; P48426; PI5P4Kalpha enzyme, ADP-Glo luminescence, 60 min; active compounds read low; max response, %; 330,000 compounds, 1.2% hits; AID 652105; active = max response of -50% or lower; inconclusive = between -30% and -50%; inactive = -30% or higher; note: value at the top dose of about 77 µM
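Compounds were pin-transferred onto PI5P4Kalpha and substrate in HEPES pH 7.4 buffer with EGTA, CHAPS and 5% DMSO. ATP (5 microM final) started the reaction, which ran 60 minutes at room temperature before ADP-Glo detection.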
POLB inh – inhibitors of human DNA polymerase beta; Potency, µM (titrated, usually from 114 µM), usual class: inhibitors; 340,000 compounds, 1.3% hits; Pol beta primer extension/strand displacement, fluorescence kinetic; P06746
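Enzyme-only controls used 10 nM Pol beta; buffer lacking enzyme served as negative control. Compound preincubated 15 min, then 50 nM substrate added; 0 and 10 min reads at room temperature.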
WRN helicase inh – blocks human WRN helicase. Q14191. WRN helicase unwinding, fluorescent forked duplex, kinetic. Potency, µM (series often up to 114 µM), usual class: inhibitors. 360,000 compounds, 0.46% hits. AID 651768; note: nearly all actives have a fitted effect of over 55% in size
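Screening of the MLSMR collection measured strand separation of a quenched forked DNA duplex (100 nM) by 20 nM WRN with 2 mM ATP, all final. Compounds were preincubated with enzyme 15 min at room temperature.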
Pol kappa inh – DNA polymerase kappa (human) inhibition; Q9UBT6; purified Pol kappa, fluorescent DNA synthesis assay, 10 min; Potency, µM (top dose mostly 107 µM), actives largely listed as inhibitors; 400,000 compounds, 0.53% hits
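Activity was followed as the change in fluorescence between reads at 0 and 10 min after starting the reaction with 50 nM substrate. Beforehand, 10 nM polymerase had been preincubated with compound for 15 min at room temperature.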
POLI inh – inhibitors of human DNA polymerase iota; Q9UNA4; Pol iota fluorescent replication assay, 10 min; Potency, µM (highest dose often 115 µM), usual class: inhibitors; 390,000 compounds, 1% hits; AID 588590
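Fluorescent replication assay read twice, at 0 min and 10 min after adding 50 nM (final) substrate. Enzyme (10 nM) and compounds were first incubated 15 min at room temperature; enzyme-free buffer wells were negative controls.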
Numbers stand for hits; - = inactive; ? = inconclusive; . = not tested or not shown; [ ] = dose if it differs, or a comment. Unless noted, calls come from the whole dose curve; as a rule, active = well fitted curve in the direction sought with a large enough effect; inconclusive = small, poorly fitted or top-dose-only effect, or another doubt; inactive = no such curve, though single readings can be large; an effect the other way counts as inactive or inconclusive.

SMILES	POLH inh	PI5P4Ka inh	POLB inh	WRN helicase inh	Pol kappa inh	POLI inh
COc1cccc(N2CCN(C(=O)c3ccc4nc[nH]c4c3)CC2)c1	89µM	-	-	-[11.6 µM]	-	?
Cc1ccc(C)n1-c1ccc(C(=O)O)cc1	.	.	3.2µM	.	.	.
NS(=O)(=O)c1ccc(CNS(=O)(=O)c2cc(C(=O)O)ccc2Cl)cc1	20µM	-	?	-	-	?
CC(C)(C)c1ccc(S(=O)(=O)/N=C2\C=C(NS(=O)(=O)c3ccccc3)C(=O)c3ccccc32)cc1	79.4µM	?	?	?	-	?
CCc1ccc(-c2nc(CN3CCCC(C(=O)N4CCN(c5cc(Cl)ccc5C)CC4)C3)c(C)o2)cc1 (stereo unspecified)	-	.	-	.	-	-
C=C1c2cccc(O)c2C(=O)C2C(=O)[C@]3(O)C(=O)C(C(N)=O)C(=O)[C@@H](N(C)C)[C@@H]3[C@@H](O)[C@H]12 (stereo partly specified)	?	-71	.	?	?	1.3µM
CC=CCn1c(SCc2ccccc2)nc2c1c(=O)[nH]c(=O)n2C	.	-58	.	-	.	.
O=C(NCc1ccc(F)cc1)C1CCN(C(=O)c2ccc(-n3ccc4ccccc43)s2)CC1	-	.	-	.	-	?
Cc1cc(C(=O)NC(Cc2c[nH]c3ccccc23)C(=O)O)c(C)o1 (stereo unspecified)	-	-	-	-	-	-
O=C1C2C3C=CC(CC3)C2C(=O)N1/N=C/c1ccc(O)cc1 (stereo unspecified)	-	.	-	-	-	-
Cc1c(-c2nsc(NC(=O)c3cccs3)n2)nnn1-c1ccc(Br)cc1	?	.	3.2µM	.	-	?
COC(=O)CC1=NN(c2ccc(OC)cc2)C(=O)/C1=C\c1ccc(Cl)cc1	-	-	-	-	-	-
COc1cc(/C=N/NC(N)=S)ccc1OCC(=O)N1CCOCC1	-	-	-	-	-	-
Cc1ccc(NC(=O)CN2C(=O)N/C(=C/c3cc(C)n(-c4cccc(C(=O)O)c4)c3C)C2=O)cc1	20µM	?	10µM	?	?	45µM
COc1ccc2[nH]c(C(=O)O)c(CCN3C(=O)c4ccc(C(=O)O)cc4C3=O)c2c1	-	-60	-	-	-	-
COc1cccc(/C=N/n2c(-c3n[nH]c4c3CCC4)n[nH]c2=S)c1O	-	-	-	-	-	-
C1=Nc2ccccc2/C1=C/c1c[nH]c2ccccc12	.	.	.	.	-	-
O=C(NCCCN1CCCC1)c1ccc2c(c1)N(Cc1ccccc1F)C(=O)c1ccccc1S2(=O)=O	-	-	-	-	-	-
CC(=O)Nc1cccc(NC(=O)Cc2cccs2)c1	35.5µM	?	-	-[11.6 µM]	-	?
Cc1ccc(OCC(=O)NNC(=O)Cc2ccc(S(=O)(=O)N3CCOCC3)s2)cc1	?	-61.3	.	-	-	-
COc1ccc(-n2c(C)cc(/C=N/Nc3nnc(C)n3N)c2C)cc1	-	-	-	-	-	22µM
Cc1cc2nc3ccc(N(C)C)cc3nc2cc1N	?	?	.	50.1µM	?	6.31µM
CCCCCCCCN1[C@@H](CC(=O)O)c2ccc(/C=C/C(=O)O)cc2S1(=O)=O	.	.	.	.	?	-
COc1cc(C(=O)NNC(=O)c2ccc(NC(C)=O)cc2)cc(OC)c1OC	-	-	-	-	-	-
Cc1cc2cc3c(=O)[nH]c(=O)cc-3n(CC(O)C(O)C(O)CO)c2cc1C (stereo unspecified)	?	-	.	56µM	.	.
SMILES	POLH inh	PI5P4Ka inh	POLB inh	WRN helicase inh	Pol kappa inh	POLI inh
CC(C)(C)N1NC2(CCCCC2)NC1=S	-	-58	-	-	-	-
O=C1/C(=C\c2cc(Br)cc(Br)c2O)SC(=S)N1Cc1ccccc1	79µM	?	35µM	40µM	-	3.2µM
COc1cc(O)ccc1-c1nc2ccc(Br)cn2c1Nc1ccccc1C	-	.	?	.	-	-
CCCN(Cc1cccs1)C(=O)Nc1cc(Cl)c(OC)cc1OC	-	.	-	.	-	-
COc1ccc(N2N=NN(C(C)C)C2=C(Cl)c2nnnn2-c2ccc(OC)cc2)cc1	-	-	.	-	-	-
Cc1ccc(SCc2[nH]nc3c2C2(C(=O)Nc4ccc(F)cc42)C(C#N)=C(N)O3)cc1 (stereo unspecified)	-	-	-	-	-	-
COc1cc(/C=C/c2cccc[n+]2C)ccc1OCC(=O)Nc1ccccc1	?	-	16µM	-	-	?
COc1[nH]c(/N=C/c2ccccc2)c(C#N)c1C#N	-	?	89.1µM	-	?	79.4µM
O=C(NNc1cccc(Cl)n1)c1ccc(Cl)cc1Cl	-	-	-	-	-	-
CN(C)S(=O)(=O)c1cccc(-c2nn(-c3ccccc3)cc2/C=C2\SC(=S)NC2=O)c1	14.1µM	-85.6	20µM	50.1µM	?	?
Cc1cc(C)nc(NC(=O)/C=C/c2ccccc2Cl)n1	-	-	-	-	-	-
O=C(CCS(=O)(=O)c1ccccc1)Nc1nc2cc3c(cc2s1)OCCO3	?	-	-	-	-	-
O=S(=O)(c1ccc(Br)cc1Cl)N1CCN(CCO)CC1	-	-	-	-	-	-
COc1cccc2sc(Nc3nc4ccc(NC(C)=O)cc4s3)nc12	?	-	?	?	45µM	16µM
Cn1c(SCC(=O)Nc2ccc(C(=O)O)cc2)nc2scc(-c3ccccc3Cl)c2c1=O	-	-70.7	.	-	-	-
COc1cccc2c(=O)c3cccc(N)c3[nH]c12	?	-	25.1µM	?	-	-
C[n+]1ccc(C(c2c[nH]c3ccccc23)c2cc[n+](C)c3ccccc23)c2ccccc21	.	.	.	.	79µM	89µM
COc1ccc(-c2csc(/C(C#N)=C\c3ccc(O)c([N+](=O)[O-])c3)n2)cc1OC	-	?	-	?	-	-
O=C(/C=C/[C@H]1O[C@@H](n2ccc(=O)[nH]c2=O)[C@H](O)[C@@H]1O)NCc1ccc2c(c1)OCO2	.	-	.	-	.	.
O=C(C1=C(O)C(=O)N(c2nc3ccc(Cl)cc3s2)C1c1ccco1)c1ccco1 (stereo unspecified)	20µM	-74	.	50µM	40µM	7.9µM
Cc1cccc(C(=O)Nc2ccc(C(=O)N/N=C/c3ccc4c(c3)OCO4)cc2)c1	-	-	35µM	-	-	-
